# Experimental data reported in paper PMC11006913.
# Changes are numbered by the printed parent chain.
# Assays:
# Test in all cases: PBM; 200 nM protein, PBS
# Details in all cases: dsDNA, one strand shown
# [1] = target: NKX2-5 (Homo sapiens, UniProt P52952 125-210, R139K)
# [2] = target: T1, NKX2-6 (Homo sapiens, UniProt A6NCS4 118-204, R150C)
# T1 sequence: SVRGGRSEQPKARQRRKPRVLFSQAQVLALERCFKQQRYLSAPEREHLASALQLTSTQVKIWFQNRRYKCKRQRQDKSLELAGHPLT
# [3] = target: T2, NKX2-6 (Homo sapiens, UniProt A6NCS4 118-204)
# T2 sequence: T1 sequence with C33R
# [4] = target: T3, NKX2-6 (Homo sapiens, UniProt A6NCS4 118-204, F151L)
# T3 sequence: T1 sequence with C33R, F34L
# [5] = target: NKX3-2 (Homo sapiens, UniProt P78367 192-278, P234S)
# Chain of NKX3-2 (Homo sapiens, UniProt P78367 192-278, P234S) (P78367 192-278 P234S): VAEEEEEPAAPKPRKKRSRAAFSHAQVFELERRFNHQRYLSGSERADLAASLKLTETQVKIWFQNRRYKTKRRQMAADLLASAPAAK
# [6] = target: NKX2-5 (Homo sapiens, UniProt P52952 125-210)
# Chain of NKX2-5 (Homo sapiens, UniProt P52952 125-210) (P52952 125-210): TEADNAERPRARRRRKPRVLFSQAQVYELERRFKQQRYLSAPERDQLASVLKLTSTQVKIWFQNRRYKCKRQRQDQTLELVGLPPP
# [7] = target: NKX3-2 (Homo sapiens, UniProt P78367 192-278)
# Chain of NKX3-2 (Homo sapiens, UniProt P78367 192-278) (P78367 192-278): as the sequence (P78367 192-278 P234S) above, with S43P counted along it
# [8] = target: T4, NKX2-4 (Homo sapiens, UniProt Q9H2Z4 175-261, R246Q)
# T4 sequence: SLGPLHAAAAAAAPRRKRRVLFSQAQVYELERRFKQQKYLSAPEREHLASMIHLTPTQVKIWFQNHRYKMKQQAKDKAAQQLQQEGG
# [9] = target: PITX2 (Homo sapiens, UniProt Q99697 72-157)
# Chain of NKX2-5 (Homo sapiens, UniProt P52952 125-210, R139K) (P52952 125-210 R139K): as the sequence (P52952 125-210) above, with R15K counted along it
sequence,measurement,setting,value
CTAAGTAC,binding signal,[1],"12.3 upbm affinity estimate (log intensity, higher = more binding, comparable within an allelic series)"
same,binding signal,[2],"11.7 upbm affinity estimate (log intensity, higher = more binding, comparable within an allelic series)"
same,binding signal,[3],"13.4 upbm affinity estimate (log intensity, higher = more binding, comparable within an allelic series)"
same,binding signal,[4],"10.5 upbm affinity estimate (log intensity, higher = more binding, comparable within an allelic series)"
same,binding signal,[5],"12.5 upbm affinity estimate (log intensity, higher = more binding, comparable within an allelic series)"
same,binding signal,[6],"12.2 upbm affinity estimate (log intensity, higher = more binding, comparable within an allelic series)"
same,binding signal,[7],"12.6 upbm affinity estimate (log intensity, higher = more binding, comparable within an allelic series)"
CCTCCGGA,binding signal,[1],"8.88 upbm affinity estimate (log intensity, higher = more binding, comparable within an allelic series)"
same,binding signal,[2],"9.54 upbm affinity estimate (log intensity, higher = more binding, comparable within an allelic series)"
same,binding signal,[6],"8.86 upbm affinity estimate (log intensity, higher = more binding, comparable within an allelic series)"
GCGGCCAC,binding signal,[1],"8.75 upbm affinity estimate (log intensity, higher = more binding, comparable within an allelic series)"
same,binding signal,[2],"9.34 upbm affinity estimate (log intensity, higher = more binding, comparable within an allelic series)"
same,binding signal,[6],"8.78 upbm affinity estimate (log intensity, higher = more binding, comparable within an allelic series)"
AGCACTTG,binding signal,[1],"12.4 upbm affinity estimate (log intensity, higher = more binding, comparable within an allelic series)"
same,binding signal,[2],"11.6 upbm affinity estimate (log intensity, higher = more binding, comparable within an allelic series)"
same,binding signal,[8],"13 upbm affinity estimate (log intensity, higher = more binding, comparable within an allelic series)"
same,binding signal,[4],"10.6 upbm affinity estimate (log intensity, higher = more binding, comparable within an allelic series)"
same,binding signal,[6],"12.3 upbm affinity estimate (log intensity, higher = more binding, comparable within an allelic series)"
AAGTGGCC,binding signal,[1],"12.4 upbm affinity estimate (log intensity, higher = more binding, comparable within an allelic series)"
same,binding signal,[2],"11.6 upbm affinity estimate (log intensity, higher = more binding, comparable within an allelic series)"
same,binding signal,[3],"13.3 upbm affinity estimate (log intensity, higher = more binding, comparable within an allelic series)"
same,binding signal,[4],"10.5 upbm affinity estimate (log intensity, higher = more binding, comparable within an allelic series)"
same,binding signal,[5],"12.9 upbm affinity estimate (log intensity, higher = more binding, comparable within an allelic series)"
same,binding signal,[6],"12.4 upbm affinity estimate (log intensity, higher = more binding, comparable within an allelic series)"
same,binding signal,[7],"13.1 upbm affinity estimate (log intensity, higher = more binding, comparable within an allelic series)"
CCCTTAAC,binding signal,[1],"10.9 upbm affinity estimate (log intensity, higher = more binding, comparable within an allelic series)"
same,binding signal,[6],"10.8 upbm affinity estimate (log intensity, higher = more binding, comparable within an allelic series)"
CAGTTGGC,binding signal,[1],"8.87 upbm affinity estimate (log intensity, higher = more binding, comparable within an allelic series)"
same,binding signal,[6],"8.7 upbm affinity estimate (log intensity, higher = more binding, comparable within an allelic series)"
CGGACCCC,binding signal,[1],"9.12 upbm affinity estimate (log intensity, higher = more binding, comparable within an allelic series)"
same,binding signal,[6],"9.03 upbm affinity estimate (log intensity, higher = more binding, comparable within an allelic series)"
GCAGACCA,binding signal,[1],"9.14 upbm affinity estimate (log intensity, higher = more binding, comparable within an allelic series)"
same,binding signal,[6],"9.12 upbm affinity estimate (log intensity, higher = more binding, comparable within an allelic series)"
GCTGCGAC,binding signal,[1],"8.9 upbm affinity estimate (log intensity, higher = more binding, comparable within an allelic series)"
same,binding signal,[6],"8.94 upbm affinity estimate (log intensity, higher = more binding, comparable within an allelic series)"
AGTACTCG,binding signal,[1],"11.5 upbm affinity estimate (log intensity, higher = more binding, comparable within an allelic series)"
same,binding signal,[6],"11.3 upbm affinity estimate (log intensity, higher = more binding, comparable within an allelic series)"
ACTGGCCC,binding signal,[1],"8.91 upbm affinity estimate (log intensity, higher = more binding, comparable within an allelic series)"
same,binding signal,[6],"8.87 upbm affinity estimate (log intensity, higher = more binding, comparable within an allelic series)"
CCCGAGGC,binding signal,[1],"9.04 upbm affinity estimate (log intensity, higher = more binding, comparable within an allelic series)"
same,binding signal,[9],"8.01 upbm affinity estimate (log intensity, higher = more binding, comparable within an allelic series)"
same,binding signal,[5],"10.3 upbm affinity estimate (log intensity, higher = more binding, comparable within an allelic series)"
same,binding signal,[6],"9.06 upbm affinity estimate (log intensity, higher = more binding, comparable within an allelic series)"
same,binding signal,[7],"10.4 upbm affinity estimate (log intensity, higher = more binding, comparable within an allelic series)"
CGGCCAGC,binding signal,[1],"8.6 upbm affinity estimate (log intensity, higher = more binding, comparable within an allelic series)"
same,binding signal,[6],"8.71 upbm affinity estimate (log intensity, higher = more binding, comparable within an allelic series)"
ACTTATCG,binding signal,[1],"11.2 upbm affinity estimate (log intensity, higher = more binding, comparable within an allelic series)"
same,binding signal,[6],"11.2 upbm affinity estimate (log intensity, higher = more binding, comparable within an allelic series)"
CGGCGTAC,binding signal,[1],"8.9 upbm affinity estimate (log intensity, higher = more binding, comparable within an allelic series)"
same,binding signal,[6],"8.89 upbm affinity estimate (log intensity, higher = more binding, comparable within an allelic series)"
CCACTAGA,binding signal,[1],"11.3 upbm affinity estimate (log intensity, higher = more binding, comparable within an allelic series)"
same,binding signal,[6],"11.2 upbm affinity estimate (log intensity, higher = more binding, comparable within an allelic series)"
ACCGGAGC,binding signal,[1],"8.8 upbm affinity estimate (log intensity, higher = more binding, comparable within an allelic series)"
same,binding signal,[6],"8.81 upbm affinity estimate (log intensity, higher = more binding, comparable within an allelic series)"
AATCTTGA,binding signal,[1],"10.5 upbm affinity estimate (log intensity, higher = more binding, comparable within an allelic series)"
same,binding signal,[6],"10.5 upbm affinity estimate (log intensity, higher = more binding, comparable within an allelic series)"
AAAGTGCC,binding signal,[1],"11.6 upbm affinity estimate (log intensity, higher = more binding, comparable within an allelic series)"
same,binding signal,[6],"11.7 upbm affinity estimate (log intensity, higher = more binding, comparable within an allelic series)"
CTCATAAG,binding signal,[1],"10.8 upbm affinity estimate (log intensity, higher = more binding, comparable within an allelic series)"
same,binding signal,[6],"10.9 upbm affinity estimate (log intensity, higher = more binding, comparable within an allelic series)"
AATAGTCT,binding signal,[1],"10.6 upbm affinity estimate (log intensity, higher = more binding, comparable within an allelic series)"
same,binding signal,[6],"10.7 upbm affinity estimate (log intensity, higher = more binding, comparable within an allelic series)"
CACAGCCC,binding signal,[1],"9.06 upbm affinity estimate (log intensity, higher = more binding, comparable within an allelic series)"
same,binding signal,[6],"9.02 upbm affinity estimate (log intensity, higher = more binding, comparable within an allelic series)"
CCCGTAGC,binding signal,[1],"8.54 upbm affinity estimate (log intensity, higher = more binding, comparable within an allelic series)"
same,binding signal,[6],"8.55 upbm affinity estimate (log intensity, higher = more binding, comparable within an allelic series)"
CCGTCCCG,binding signal,[1],"8.71 upbm affinity estimate (log intensity, higher = more binding, comparable within an allelic series)"
same,binding signal,[6],"8.66 upbm affinity estimate (log intensity, higher = more binding, comparable within an allelic series)"
CTGCCGCC,binding signal,[1],"8.73 upbm affinity estimate (log intensity, higher = more binding, comparable within an allelic series)"
same,binding signal,[6],"8.63 upbm affinity estimate (log intensity, higher = more binding, comparable within an allelic series)"
CCCTAAGA,binding signal,[1],"10.8 upbm affinity estimate (log intensity, higher = more binding, comparable within an allelic series)"
same,binding signal,[6],"10.8 upbm affinity estimate (log intensity, higher = more binding, comparable within an allelic series)"
ACGGTCCA,binding signal,[1],"8.85 upbm affinity estimate (log intensity, higher = more binding, comparable within an allelic series)"
same,binding signal,[5],"10.5 upbm affinity estimate (log intensity, higher = more binding, comparable within an allelic series)"
same,binding signal,[6],"8.85 upbm affinity estimate (log intensity, higher = more binding, comparable within an allelic series)"
same,binding signal,[7],"10.5 upbm affinity estimate (log intensity, higher = more binding, comparable within an allelic series)"
CGGCGAAC,binding signal,[1],"8.65 upbm affinity estimate (log intensity, higher = more binding, comparable within an allelic series)"
same,binding signal,[6],"8.62 upbm affinity estimate (log intensity, higher = more binding, comparable within an allelic series)"
CAATACTC,binding signal,[1],"10.2 upbm affinity estimate (log intensity, higher = more binding, comparable within an allelic series)"
same,binding signal,[6],"10.2 upbm affinity estimate (log intensity, higher = more binding, comparable within an allelic series)"
CAAGTGCC,binding signal,[1],"12.3 upbm affinity estimate (log intensity, higher = more binding, comparable within an allelic series)"
same,binding signal,[4],"10.6 upbm affinity estimate (log intensity, higher = more binding, comparable within an allelic series)"
CCTGGCAG,binding signal,[1],"8.78 upbm affinity estimate (log intensity, higher = more binding, comparable within an allelic series)"
same,binding signal,[6],"8.78 upbm affinity estimate (log intensity, higher = more binding, comparable within an allelic series)"
ACACTCTG,binding signal,[1],"10.6 upbm affinity estimate (log intensity, higher = more binding, comparable within an allelic series)"
same,binding signal,[6],"10.5 upbm affinity estimate (log intensity, higher = more binding, comparable within an allelic series)"
CACAGCCG,binding signal,[1],"8.68 upbm affinity estimate (log intensity, higher = more binding, comparable within an allelic series)"
same,binding signal,[6],"8.68 upbm affinity estimate (log intensity, higher = more binding, comparable within an allelic series)"
CCGGGCCA,binding signal,[1],"9.01 upbm affinity estimate (log intensity, higher = more binding, comparable within an allelic series)"
same,binding signal,[6],"8.94 upbm affinity estimate (log intensity, higher = more binding, comparable within an allelic series)"
ATACTCCA,binding signal,[1],"10.6 upbm affinity estimate (log intensity, higher = more binding, comparable within an allelic series)"
same,binding signal,[6],"10.4 upbm affinity estimate (log intensity, higher = more binding, comparable within an allelic series)"
ATAAGCGG,binding signal,[1],"10.3 upbm affinity estimate (log intensity, higher = more binding, comparable within an allelic series)"
same,binding signal,[6],"10.3 upbm affinity estimate (log intensity, higher = more binding, comparable within an allelic series)"
CGGTTTGC,binding signal,[1],"8.63 upbm affinity estimate (log intensity, higher = more binding, comparable within an allelic series)"
same,binding signal,[6],"8.59 upbm affinity estimate (log intensity, higher = more binding, comparable within an allelic series)"
ACCGCGGC,binding signal,[1],"8.83 upbm affinity estimate (log intensity, higher = more binding, comparable within an allelic series)"
same,binding signal,[6],"8.84 upbm affinity estimate (log intensity, higher = more binding, comparable within an allelic series)"
GCAAAGTA,binding signal,[1],"10.7 upbm affinity estimate (log intensity, higher = more binding, comparable within an allelic series)"
same,binding signal,[6],"10.8 upbm affinity estimate (log intensity, higher = more binding, comparable within an allelic series)"
CACTAAGC,binding signal,[1],"10.7 upbm affinity estimate (log intensity, higher = more binding, comparable within an allelic series)"
same,binding signal,[6],"10.6 upbm affinity estimate (log intensity, higher = more binding, comparable within an allelic series)"
AAGTAGGG,binding signal,[1],"10.9 upbm affinity estimate (log intensity, higher = more binding, comparable within an allelic series)"
same,binding signal,[6],"10.9 upbm affinity estimate (log intensity, higher = more binding, comparable within an allelic series)"
ACCACTCT,binding signal,[1],"11.3 upbm affinity estimate (log intensity, higher = more binding, comparable within an allelic series)"
same,binding signal,[6],"11.2 upbm affinity estimate (log intensity, higher = more binding, comparable within an allelic series)"
TATGAAGA,binding signal,[1],"10.8 upbm affinity estimate (log intensity, higher = more binding, comparable within an allelic series)"
same,binding signal,[6],"10.7 upbm affinity estimate (log intensity, higher = more binding, comparable within an allelic series)"
CCGAGCCA,binding signal,[1],"9.01 upbm affinity estimate (log intensity, higher = more binding, comparable within an allelic series)"
same,binding signal,[6],"9.05 upbm affinity estimate (log intensity, higher = more binding, comparable within an allelic series)"
CCGGAGAC,binding signal,[1],"8.74 upbm affinity estimate (log intensity, higher = more binding, comparable within an allelic series)"
same,binding signal,[6],"8.76 upbm affinity estimate (log intensity, higher = more binding, comparable within an allelic series)"
AGCACTAG,binding signal,[1],"10.6 upbm affinity estimate (log intensity, higher = more binding, comparable within an allelic series)"
same,binding signal,[6],"10.6 upbm affinity estimate (log intensity, higher = more binding, comparable within an allelic series)"
